{
  "source": "PubChem BioAssay AID492947",
  "about": "(National Center for Advancing Translational Sciences (NCATS), 2010)",
  "note": "Out of some 330,000 compounds screened, about 80 (0.02%) were called active. Many of the other results were omitted from the sample, so actives are more common in it than they were. A number with no mark means an inactive call. Calls follow the shape of the dose curve; as a rule, active = well fitted activation curve with a large enough effect; inconclusive = small, poorly fitted or top-dose-only effect; inactive = flat fitted curve, though single readings scatter.",
  "data": [
    {"biological_target": "Beta-2 adrenergic receptor (Homo sapiens) (UniProt P07550)", "sequence (P07550 whole entry, looked up)": "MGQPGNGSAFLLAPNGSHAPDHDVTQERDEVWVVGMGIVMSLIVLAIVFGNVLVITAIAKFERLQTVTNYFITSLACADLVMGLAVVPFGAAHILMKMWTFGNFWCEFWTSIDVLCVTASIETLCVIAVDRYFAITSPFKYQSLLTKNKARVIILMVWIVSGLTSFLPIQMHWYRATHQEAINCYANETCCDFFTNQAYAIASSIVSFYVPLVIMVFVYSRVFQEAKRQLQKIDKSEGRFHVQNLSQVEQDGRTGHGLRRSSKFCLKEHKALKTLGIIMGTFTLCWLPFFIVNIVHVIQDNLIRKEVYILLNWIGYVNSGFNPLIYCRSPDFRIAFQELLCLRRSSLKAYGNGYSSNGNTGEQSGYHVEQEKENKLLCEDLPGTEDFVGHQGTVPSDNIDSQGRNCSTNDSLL", "experiment": "qHTS assay of beta-arrestin-biased ligands of beta2-adrenergic receptor; also: nearly all actives have a fitted effect of over 65% in size; also: potency is read from the fitted curve at half-maximal effect;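 as to activation: 0% = DMSO controls and full agonism = EC100 isoproterenol or metaproterenol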", "settings": "beta-arrestin recruitment to beta2AR, cell-based reporter; series mostly up to 46.1 µM; activation: at the top concentration", "text": "NIH Molecular Libraries Probe Production Network [MLPCN]\nNIH Chemical Genomics Center [NCGC]\nPI: Bryan Roth and Bob Lefkowitz\nThe concept of biased agonism is an emerging concept of molecular pharmacology which proposes that seven transmembrane receptors (7TMRs) or G protein-coupled receptors (GPCRs), exist in multiple signaling conformations and complexes and that ligands (either agonists or antagonists) can induce signaling biased responses for distinct signal transduction cascades.\nFurthermore, accumulating evidence over the last decade has drawn attention to a novel function of beta-arrestins as signal transducers that scaffold various signaling molecules upon activation of 7TMRs. […] This beta-arrestin-biased signaling presumably leads to distinct physiological outcomes from those by G protein activation.\nAdditionally, the active receptor conformations which […] on this beta-arrestin signaling are likely different from those activating G protein signaling\nThe goal of this screening project will be to discover and optimize novel beta-arrestin-biased ligands for beta2-AR signaling. A luminescent cell-based assay for beta2-AR-mediated agonism, known as the Tango assay, has been validated in which ligand binding of a recombinant beta2-AR and subsequent recruitment of a recombinant beta-arrestin lead to the release of the transcriptional activator tTA, which upregulates transcription of a tTA-responsive luciferase gene. […] Compounds were screened as a concentration-titration series that ranged from 46 microM to 0.6 nM.\nNCGC Assay Protocol Summary:\nTango cells were dispensed into white, solid, tissue-culture-treated 1536-well plates at 1500 cells/well in DMEM, containing 1% fetal bovine serum (FBS). Then, 23 nL of compounds or DMSO were delivered to each well using a pin tool. Plates were incubated at 37 degrees C, 5% CO2 for 18 hr. Then 2.5 uL luminescent substrate mix (in-house prepared: 150 mM Tris-Cl, pH 7.6, 3 mM MgCl2, 1% Triton X-100, 5 mM DTT, 0.5 mM CoA, 0.15 mM ATP, 0.44 mM D-luciferin, final concentrations) was added to each well. Plates were then incubated for 15 minutes at room temperature, and subsequently measured on a ViewLux plate reader for luminescent signal using a clear filter with a 10 second exposure and 2x binning. The %Activity was determined from the corrected luminescence values.\nConcentration-response curves were fitted to the signals arising from the resulting luminescence. The concentration-effect curves were then classified based on curve quality (r2), response magnitude and degree of measured activity, and compounds were subsequently categorized based on their curve class.\nKeywords: biased agonism, beta2-AR, beta-arrestin, GPCR, 7TMR, Tango, luminescence, MLSMR, MLPCN, NIH Roadmap, qHTS, NCGC", "units": {"activation": "%"}, "values": [
      {"compound": "CCOC(=O)C1CCN(Cc2coc3ccc(Cl)cc3c2=O)CC1", "activation": -0.282},
      {"compound": "C=C1CCN([C@H](C(=O)NCc2cc(OC)c(OC)c(OC)c2)C(C)C)S(=O)(=O)c2ccccc21", "activation": 0.37},
      {"compound": "CCc1ccc2oc(=O)cc(CN3CCCCC3C)c2c1", "note": "(stereo not given)", "activation": 0.329},
      {"compound": "CC1(c2ccc(Cl)cc2Cl)NC(=O)N(CC(=O)Nc2cccnc2Cl)C1=O", "note": "(stereo not given)", "activation": 0.107},
      {"compound": "COc1ccccc1N1CC(C(=O)Nc2nnc(SCC(=O)NC(C)C)s2)CC1=O", "note": "(stereo not given)", "activation": -0.293},
      {"compound": "COc1ccc(OCC(=O)NCCc2ccc(S(N)(=O)=O)cc2)cc1", "activation": -0.147},
      {"compound": "CCOC(=O)N1CCN(S(=O)(=O)N2CCCC(C(=O)NCCCN3CCC(C)CC3)C2)CC1", "note": "(stereo not given)", "activation": 0.177},
      {"compound": "O=C(O)C1CCCN1S(=O)(=O)c1ccc2c(c1)CCC2", "note": "(stereo not given)", "activation": -0.269},
      {"compound": "CSc1nnc(C2CCCN(CC(=O)Nc3ccccc3N3CCOCC3)C2)n1C(C)C", "note": "(stereo not given)", "activation": 0.413},
      {"compound": "CCOC(=O)Cn1c(O)c(N=NC(=O)CNC(=O)Cc2ccccc2)c2ccccc21", "activation": 0.315},
      {"compound": "CCCCN=C1N/C(=C\\c2ccco2)C(=O)N1c1ccccc1", "activation": 0.239},
      {"compound": "COc1ccc(CC(=O)NCc2nnc(SCC(=O)Nc3ncc(C)s3)n2C)cc1", "activation": -0.188},
      {"compound": "COc1ccc(/C(O)=C2/C(=O)C(=O)N(CC3CCCO3)C2c2ccc(OC)c(OC)c2)cc1", "note": "(stereo not given)", "activation": -0.248},
      {"compound": "CCOC(=O)C1=C(c2ccccc2)N=C2SCC(=O)N2C1c1ccc(O)c(OC)c1", "note": "(stereo not given)", "activation": -1.68},
      {"compound": "CC(=O)Nc1ccc(S(=O)(=O)Nc2ccc(-c3ccc4nnc(C)n4n3)cc2)cc1", "activation": -0.447},
      {"compound": "O=C(NCCc1ccc(C(F)(F)F)cc1)c1ccc2c(c1)OCO2", "activation": 0.112},
      {"compound": "CCN1CCCC1CNC(=O)Cn1cnc2ccc(S(=O)(=O)N3CCC(C)CC3)cc2c1=O", "note": "(stereo not given)", "activation": -0.835},
      {"compound": "O=C(CN(Cc1ccccc1)C(=O)c1ccc2c(c1)OCCO2)NCc1ccc2c(c1)OCO2", "activation": -0.348},
      {"compound": "c1ccc(-c2cnc(CN3CCN(c4ccccc4)CC3)o2)cc1", "activation": -1.12},
      {"compound": "Cc1cc(C)c(C#N)c(SCC(=O)NN2CC(=O)N(c3ccccc3F)CC2=O)n1", "activation": -0.808},
      {"compound": "CCN(C(=O)COC(=O)c1c(NC(C)=O)sc(C)c1C)C1CCS(=O)(=O)C1", "note": "(stereo not given)", "activation": -0.227},
      {"compound": "CCOC(=O)c1c(-c2cccc(N)c2)cn2ccccc12", "activation": -0.239},
      {"compound": "Cc1cccc(C)c1N1C(=O)CN(Cc2ccccc2)C1=S", "activation": -0.274},
      {"compound": "CC(OC(=O)CN1C(=O)c2ccccc2C1=O)C(=O)c1ccccc1", "note": "(stereo not given)", "activation": -0.0877},
      {"compound": "COC(=O)CN1C(=O)C(C)(C)Oc2ccc(C(=O)Nc3cccc(OC)c3)cc21", "activation": 0.44},
      {"compound": "O=C(Nc1cc(-c2nn(CC(=O)N3CCCCC3)c(=O)c3ccccc23)ccc1N1CCOCC1)c1ccc(Cl)cc1", "activation": -0.799},
      {"compound": "CCC1SC(CC)C(=O)N(CC(=O)NC2CCCCC2)C1=O", "note": "(stereo not given)", "activation": 0.0877},
      {"compound": "NS(=O)(=O)c1cc2c(cc1Cl)NC(C(Cl)Cl)NS2(=O)=O", "note": "(stereo not given)", "activation": -0.908},
      {"compound": "CCN(c1ccccc1)S(=O)(=O)c1ccc(C(=O)Nc2ccccc2OC)cc1", "activation": 0.146},
      {"compound": "O=C(COc1ccccc1Cl)Nc1ccc(C(=O)c2ccc(C(=O)O)cc2)cc1", "activation": -0.148},
      {"compound": "COc1ccccc1OCCn1c(SCC(N)=O)nc2ccccc21", "activation": -0.935},
      {"compound": "CCOc1cc2[nH]c(=S)n(CCCN3CCCC3=O)c(=O)c2cc1OCC", "activation": -0.317},
      {"compound": "COc1ccc(NC(=O)C2CCC(CNS(=O)(=O)c3csc(C(N)=O)c3)CC2)cc1OC", "note": "(stereo not given)", "activation": 0.217},
      {"compound": "Cc1ccccc1-n1nc(C)c2c1N=C1C(Cl)=CC(Cl)=CN1C2c1ccc(C(=O)O)cc1", "note": "(stereo not given)", "activation": -0.645},
      {"compound": "Oc1ccc(N=Cc2sc3ccccc3c2Cl)cc1", "Potency": "13 µM (active)"},
      {"compound": "Cc1ccc(NC(=O)CS(=O)CC(=O)N(c2ccccc2)C(C)C(=O)NC2CCCC2)cc1", "note": "(stereo not given)", "activation": -0.262},
      {"compound": "CC(=O)n1c(C=Nc2ccccc2)c(O)c2ccccc21", "activation": 0.129},
      {"compound": "CSc1nc2nc3c(c(=O)n2[nH]1)CCC3", "activation": 0.387},
      {"compound": "CC1CCCCC1NC(=O)c1cc(=O)[nH]c2ccccc12", "note": "(stereo not given)", "activation": 0.184},
      {"compound": "CC(C(=O)N1CCOCC1)N1c2cccc3cccc(c23)S1(=O)=O", "note": "(stereo not given)", "activation": -0.178},
      {"compound": "COc1ccc(-n2nnnc2SCC(=O)NCc2cccs2)cc1", "activation": 0.169},
      {"compound": "Cc1nn(-c2ccccc2)c(NC(=O)c2cccs2)c(-c2ccc(Cl)cc2)c1=O", "activation": -0.018},
      {"compound": "O=C(COC(=O)Cc1ccc(Br)cc1)Nc1ccc(N2CCOCC2)cc1", "activation": 0.283},
      {"compound": "CCn1ccnc1CN1CCCC(C(=O)c2ccc3c4c(cccc24)CC3)C1", "note": "(stereo not given)", "activation": 7.21},
      {"compound": "COC(=O)[C@H](CC(C)C)NC(=O)N1CCCCC1C", "note": "(stereo not given in full)", "activation": -0.413},
      {"compound": "COCCn1c(SCC(=O)Nc2cc(OC)ccc2OC)nc2c(c1=O)SC(C)C2", "note": "(stereo not given)", "activation": -0.395},
      {"compound": "CCCOc1ccc(Cc2c(Cl)nc(SC)nc2NC)cc1", "activation": 0.211},
      {"compound": "COc1ccc(S(=O)(=O)N(C)C[C@H]2Oc3ccc(NS(=O)(=O)c4cccs4)cc3CC(=O)N([C@H](C)CO)C[C@H]2C)cc1", "activation": 0.0688},
      {"compound": "Cc1nnc(SCC(=O)Nc2ccc(S(=O)(=O)Nc3ccc(Cl)nn3)cc2)s1", "activation": -0.792},
      {"compound": "CCCOc1ccc(-c2c(C(=O)N/N=C/c3ccco3)nnn2-c2nonc2N)cc1", "activation": -0.534}
    ]}
  ]
}
